Source: PMC7862700, “An all-to-all approach to the identification of sequence-specific readers for epigenetic DNA modifications on cytosine”

Experiments:
Test in all cases: DAPPL (digital affinity profiling via proximity ligation, sequencing); 10 mM Tris-HCl pH 7.5, 50 mM NaCl, 1 mM DTT, 4% glycerol, room temperature, 30 min; GST-TFs on glutathione beads, 16-mer random dsDNA library, 0.1% formaldehyde crosslink after washing; high values mean tight binding
Details in all cases: protein: recombinant; tags: N-terminal GST; dsDNA, one strand shown
FLI1 = biological target: T1, FLI1 (Homo sapiens, UniProt Q01543 1-452)
T1 sequence: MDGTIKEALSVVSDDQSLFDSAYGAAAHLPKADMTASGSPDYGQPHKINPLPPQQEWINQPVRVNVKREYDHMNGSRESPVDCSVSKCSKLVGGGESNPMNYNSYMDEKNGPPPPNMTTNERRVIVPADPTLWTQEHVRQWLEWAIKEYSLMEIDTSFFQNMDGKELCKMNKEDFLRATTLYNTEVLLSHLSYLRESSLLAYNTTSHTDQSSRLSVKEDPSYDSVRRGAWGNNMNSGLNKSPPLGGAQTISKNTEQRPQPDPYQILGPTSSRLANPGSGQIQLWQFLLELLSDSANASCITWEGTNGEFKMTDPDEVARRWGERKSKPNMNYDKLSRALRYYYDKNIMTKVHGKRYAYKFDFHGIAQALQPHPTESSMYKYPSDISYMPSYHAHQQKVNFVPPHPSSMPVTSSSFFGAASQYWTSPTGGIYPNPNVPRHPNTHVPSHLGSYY
Method in brief: (§1)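 In yeast, human transcription factors were expressed with a GST fusion, then pulled down on glutathione beads and given DNA barcodes. Pooled with a tag-only sample, they were exposed to 200 nmole of a 16-mer random double-stranded DNA library (Tris/NaCl/DTT/glycerol buffer, room temperature, 30 min), washed, crosslinked with 0.1% formaldehyde, proximity-ligated using BsaI/T4 ligase for 1 h at 37 °C, PCR-amplified and read on an Illumina NextSeq500. Each hexamer's frequency of reads for a factor, divided by the matching frequency for the tag-only sample, gives the binding signal.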

ELK1 = biological target: T2, ELK1 (Homo sapiens, UniProt P19419 1-428)
T2 sequence: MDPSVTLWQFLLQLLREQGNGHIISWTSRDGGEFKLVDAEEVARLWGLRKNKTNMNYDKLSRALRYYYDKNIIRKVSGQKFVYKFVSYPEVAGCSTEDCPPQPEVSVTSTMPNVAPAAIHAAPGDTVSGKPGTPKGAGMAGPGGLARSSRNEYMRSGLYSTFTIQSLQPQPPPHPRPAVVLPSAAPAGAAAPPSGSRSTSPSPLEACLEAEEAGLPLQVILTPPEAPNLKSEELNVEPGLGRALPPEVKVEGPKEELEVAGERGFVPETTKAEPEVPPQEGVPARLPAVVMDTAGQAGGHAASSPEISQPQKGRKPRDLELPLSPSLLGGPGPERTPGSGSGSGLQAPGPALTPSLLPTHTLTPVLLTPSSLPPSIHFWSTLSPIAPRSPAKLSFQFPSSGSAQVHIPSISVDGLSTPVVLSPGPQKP
Method in brief: as §1

GABPA = biological target: T3, GABPA (Homo sapiens, UniProt Q06546 1-454)
T3 sequence: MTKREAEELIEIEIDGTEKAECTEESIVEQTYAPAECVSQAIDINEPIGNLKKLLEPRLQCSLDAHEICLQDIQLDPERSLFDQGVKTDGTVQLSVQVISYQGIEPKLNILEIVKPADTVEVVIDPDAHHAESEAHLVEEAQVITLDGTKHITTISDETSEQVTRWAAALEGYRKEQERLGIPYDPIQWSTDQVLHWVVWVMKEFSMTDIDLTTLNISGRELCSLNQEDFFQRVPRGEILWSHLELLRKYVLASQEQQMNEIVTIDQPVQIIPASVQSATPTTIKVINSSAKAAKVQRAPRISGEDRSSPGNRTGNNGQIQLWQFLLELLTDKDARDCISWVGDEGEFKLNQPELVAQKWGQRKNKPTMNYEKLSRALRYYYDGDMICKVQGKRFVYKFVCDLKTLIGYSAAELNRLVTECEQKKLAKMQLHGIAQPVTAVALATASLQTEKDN
Method in brief: as §1

ERG = biological target: T4, ERG (Homo sapiens, UniProt P11308 1-479)
T4 sequence: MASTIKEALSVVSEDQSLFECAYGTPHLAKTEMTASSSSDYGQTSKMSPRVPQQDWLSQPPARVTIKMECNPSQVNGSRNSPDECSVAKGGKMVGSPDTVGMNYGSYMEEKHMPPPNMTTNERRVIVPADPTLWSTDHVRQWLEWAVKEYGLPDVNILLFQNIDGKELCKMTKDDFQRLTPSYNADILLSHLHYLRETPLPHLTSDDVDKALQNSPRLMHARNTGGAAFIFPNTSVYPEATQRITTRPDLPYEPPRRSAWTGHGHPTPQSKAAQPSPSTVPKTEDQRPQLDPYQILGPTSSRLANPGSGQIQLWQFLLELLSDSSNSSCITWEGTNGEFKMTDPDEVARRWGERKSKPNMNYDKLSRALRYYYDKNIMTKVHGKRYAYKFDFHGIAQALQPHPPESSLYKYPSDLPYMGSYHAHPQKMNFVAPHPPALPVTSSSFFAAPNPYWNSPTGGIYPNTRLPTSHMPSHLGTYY
Method in brief: as §1

ELF1 = ELF1 (Homo sapiens, UniProt P32519 1-619)
Method in brief: as §1

EHF = biological target: T5, EHF (Homo sapiens, UniProt Q9NZC4 1-300)
T5 sequence: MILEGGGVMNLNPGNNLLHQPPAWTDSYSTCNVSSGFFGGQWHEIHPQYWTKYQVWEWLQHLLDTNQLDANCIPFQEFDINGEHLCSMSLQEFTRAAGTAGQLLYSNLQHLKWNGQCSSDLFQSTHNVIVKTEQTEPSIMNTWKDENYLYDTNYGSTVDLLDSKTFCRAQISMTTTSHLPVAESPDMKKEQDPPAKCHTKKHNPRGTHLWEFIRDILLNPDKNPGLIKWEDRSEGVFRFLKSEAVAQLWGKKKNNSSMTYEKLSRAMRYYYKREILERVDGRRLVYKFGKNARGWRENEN
Method in brief: as §1

SPI1 = SPI1 (Homo sapiens, UniProt P17947 1-270)
Method in brief: as §1

SPIB = SPIB (Homo sapiens, UniProt Q01892 1-262)
Method in brief: as §1

ELK3 = biological target: T6, ELK3 (Homo sapiens, UniProt P41970 1-407)
T6 sequence: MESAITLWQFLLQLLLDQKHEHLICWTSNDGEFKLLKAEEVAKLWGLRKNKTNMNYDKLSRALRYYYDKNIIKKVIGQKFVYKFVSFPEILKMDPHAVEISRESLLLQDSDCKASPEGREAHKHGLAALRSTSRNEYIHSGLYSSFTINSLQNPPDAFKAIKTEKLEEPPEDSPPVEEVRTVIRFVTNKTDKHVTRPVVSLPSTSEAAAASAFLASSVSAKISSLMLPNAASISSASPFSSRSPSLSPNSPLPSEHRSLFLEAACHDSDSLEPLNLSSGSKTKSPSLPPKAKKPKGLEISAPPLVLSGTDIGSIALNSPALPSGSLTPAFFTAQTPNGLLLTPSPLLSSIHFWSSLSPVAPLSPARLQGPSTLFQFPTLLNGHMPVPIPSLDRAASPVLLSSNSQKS
Method in brief: as §1

FEV = biological target: T7, FEV (Homo sapiens, UniProt Q99581 1-238)
T7 sequence: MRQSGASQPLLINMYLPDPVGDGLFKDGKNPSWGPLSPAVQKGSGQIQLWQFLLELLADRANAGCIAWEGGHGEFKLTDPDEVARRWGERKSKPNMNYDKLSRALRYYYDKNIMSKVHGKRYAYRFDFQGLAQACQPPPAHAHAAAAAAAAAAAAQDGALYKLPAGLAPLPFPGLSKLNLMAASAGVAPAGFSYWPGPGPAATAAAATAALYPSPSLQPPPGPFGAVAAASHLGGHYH
Method in brief: as §1

ETV5 = ETV5 (Homo sapiens, UniProt P41161 1-510)
Method in brief: as §1

SPIC = biological target: T8, SPIC (Homo sapiens, UniProt Q8N5J4 1-248)
T8 sequence: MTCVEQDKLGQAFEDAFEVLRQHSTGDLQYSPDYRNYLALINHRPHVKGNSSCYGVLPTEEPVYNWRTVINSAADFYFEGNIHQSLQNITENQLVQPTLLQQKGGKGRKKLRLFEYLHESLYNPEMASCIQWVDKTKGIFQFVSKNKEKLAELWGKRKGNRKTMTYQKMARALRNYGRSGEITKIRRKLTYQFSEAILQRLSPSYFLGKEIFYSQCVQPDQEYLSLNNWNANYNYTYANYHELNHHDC
Method in brief: as §1

ELF4 = ELF4 (Homo sapiens, UniProt Q99607 1-663)
Method in brief: as §1

ELK4 = biological target: T9, ELK4 (Homo sapiens, UniProt P28324-2 1-405)
T9 sequence: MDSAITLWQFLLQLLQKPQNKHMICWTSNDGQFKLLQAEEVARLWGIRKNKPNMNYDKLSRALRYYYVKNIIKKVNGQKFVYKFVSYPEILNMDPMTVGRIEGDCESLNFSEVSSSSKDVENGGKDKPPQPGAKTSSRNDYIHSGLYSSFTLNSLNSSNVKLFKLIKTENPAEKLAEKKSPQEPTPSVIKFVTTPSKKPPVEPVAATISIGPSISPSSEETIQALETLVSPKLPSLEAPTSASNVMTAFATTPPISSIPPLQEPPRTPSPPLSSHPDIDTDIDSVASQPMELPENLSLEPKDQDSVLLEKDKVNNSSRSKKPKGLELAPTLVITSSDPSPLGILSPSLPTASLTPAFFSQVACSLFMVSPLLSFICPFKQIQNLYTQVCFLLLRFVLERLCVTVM
Method in brief: as §1

ETV2 = biological target: T10, ETV2 (Homo sapiens, UniProt O00321 1-342)
T10 sequence: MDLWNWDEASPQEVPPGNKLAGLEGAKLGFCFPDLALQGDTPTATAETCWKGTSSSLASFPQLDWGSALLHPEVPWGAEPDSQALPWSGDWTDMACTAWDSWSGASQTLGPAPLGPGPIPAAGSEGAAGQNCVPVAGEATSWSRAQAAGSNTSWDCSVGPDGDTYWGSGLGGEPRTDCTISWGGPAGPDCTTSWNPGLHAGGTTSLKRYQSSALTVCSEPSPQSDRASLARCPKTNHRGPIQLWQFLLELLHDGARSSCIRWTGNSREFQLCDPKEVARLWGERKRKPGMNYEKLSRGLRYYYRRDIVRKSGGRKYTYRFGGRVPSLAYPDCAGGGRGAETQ
Method in brief: as §1

ELF3 = biological target: T11, ELF3 (Homo sapiens, UniProt P78545 1-371)
T11 sequence: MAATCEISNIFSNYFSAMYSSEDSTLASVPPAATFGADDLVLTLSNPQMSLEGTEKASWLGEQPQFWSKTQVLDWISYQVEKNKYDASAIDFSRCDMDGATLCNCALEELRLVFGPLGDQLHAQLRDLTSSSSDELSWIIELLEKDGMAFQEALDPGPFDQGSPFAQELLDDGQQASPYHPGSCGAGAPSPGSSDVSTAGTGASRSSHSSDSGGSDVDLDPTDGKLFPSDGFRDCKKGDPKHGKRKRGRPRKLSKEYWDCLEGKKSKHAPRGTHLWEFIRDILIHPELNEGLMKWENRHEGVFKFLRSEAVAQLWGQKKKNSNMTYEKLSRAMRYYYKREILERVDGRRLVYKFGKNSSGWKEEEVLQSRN
Method in brief: as §1

CRX = CRX (Homo sapiens, UniProt O43186 1-299)
Method in brief: as §1

ETV1 = ETV1 (Homo sapiens, UniProt P50549 1-477)
Method in brief: as §1

Sequence of ELF4 (Q99607 whole entry): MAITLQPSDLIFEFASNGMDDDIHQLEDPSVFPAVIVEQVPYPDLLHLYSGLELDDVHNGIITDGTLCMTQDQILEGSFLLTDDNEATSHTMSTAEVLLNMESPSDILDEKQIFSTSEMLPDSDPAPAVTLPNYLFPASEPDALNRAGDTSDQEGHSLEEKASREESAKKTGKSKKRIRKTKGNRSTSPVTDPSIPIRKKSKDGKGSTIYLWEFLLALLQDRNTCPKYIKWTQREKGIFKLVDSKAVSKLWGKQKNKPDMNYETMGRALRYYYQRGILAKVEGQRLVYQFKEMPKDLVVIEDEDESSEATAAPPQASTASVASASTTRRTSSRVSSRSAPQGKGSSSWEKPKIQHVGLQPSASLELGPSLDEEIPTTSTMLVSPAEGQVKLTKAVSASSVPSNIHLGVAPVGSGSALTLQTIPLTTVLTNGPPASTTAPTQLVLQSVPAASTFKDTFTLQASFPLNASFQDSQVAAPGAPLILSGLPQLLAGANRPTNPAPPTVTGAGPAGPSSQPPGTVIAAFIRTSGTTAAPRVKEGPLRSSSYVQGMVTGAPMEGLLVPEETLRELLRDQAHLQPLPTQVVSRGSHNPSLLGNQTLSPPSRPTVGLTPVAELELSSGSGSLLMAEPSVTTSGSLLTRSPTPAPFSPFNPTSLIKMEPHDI
Sequence of ETV5 (P41161 whole entry): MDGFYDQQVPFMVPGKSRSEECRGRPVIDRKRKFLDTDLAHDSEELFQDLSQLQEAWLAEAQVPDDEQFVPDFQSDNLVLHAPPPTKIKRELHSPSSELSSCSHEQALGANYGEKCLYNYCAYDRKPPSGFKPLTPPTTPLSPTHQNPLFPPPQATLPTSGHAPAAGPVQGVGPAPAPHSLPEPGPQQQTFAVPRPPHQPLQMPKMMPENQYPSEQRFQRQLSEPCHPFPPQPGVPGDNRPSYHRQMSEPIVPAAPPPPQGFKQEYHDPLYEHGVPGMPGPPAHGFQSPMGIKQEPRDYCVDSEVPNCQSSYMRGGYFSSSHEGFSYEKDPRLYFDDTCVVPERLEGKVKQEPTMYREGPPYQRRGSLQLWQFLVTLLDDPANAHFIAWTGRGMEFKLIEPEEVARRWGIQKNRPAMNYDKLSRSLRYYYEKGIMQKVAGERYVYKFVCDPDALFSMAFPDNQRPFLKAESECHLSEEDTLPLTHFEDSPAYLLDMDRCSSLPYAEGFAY
Sequence of ELF1 (P32519 whole entry): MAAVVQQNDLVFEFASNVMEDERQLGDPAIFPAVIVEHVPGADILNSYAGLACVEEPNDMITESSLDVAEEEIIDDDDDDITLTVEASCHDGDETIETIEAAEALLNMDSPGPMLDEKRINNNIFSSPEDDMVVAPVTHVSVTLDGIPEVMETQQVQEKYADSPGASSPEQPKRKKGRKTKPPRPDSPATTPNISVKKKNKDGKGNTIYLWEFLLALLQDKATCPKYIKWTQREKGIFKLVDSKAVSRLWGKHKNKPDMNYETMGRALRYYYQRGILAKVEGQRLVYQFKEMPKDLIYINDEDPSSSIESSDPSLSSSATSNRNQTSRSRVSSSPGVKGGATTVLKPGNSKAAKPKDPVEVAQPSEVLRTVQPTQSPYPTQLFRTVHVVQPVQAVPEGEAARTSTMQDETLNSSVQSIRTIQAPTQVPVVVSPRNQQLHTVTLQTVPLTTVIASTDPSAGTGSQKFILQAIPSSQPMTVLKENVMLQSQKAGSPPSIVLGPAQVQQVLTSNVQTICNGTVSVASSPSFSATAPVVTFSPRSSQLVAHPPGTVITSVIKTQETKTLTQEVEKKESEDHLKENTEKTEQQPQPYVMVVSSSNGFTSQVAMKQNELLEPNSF
Sequence of ETV1 (P50549 whole entry): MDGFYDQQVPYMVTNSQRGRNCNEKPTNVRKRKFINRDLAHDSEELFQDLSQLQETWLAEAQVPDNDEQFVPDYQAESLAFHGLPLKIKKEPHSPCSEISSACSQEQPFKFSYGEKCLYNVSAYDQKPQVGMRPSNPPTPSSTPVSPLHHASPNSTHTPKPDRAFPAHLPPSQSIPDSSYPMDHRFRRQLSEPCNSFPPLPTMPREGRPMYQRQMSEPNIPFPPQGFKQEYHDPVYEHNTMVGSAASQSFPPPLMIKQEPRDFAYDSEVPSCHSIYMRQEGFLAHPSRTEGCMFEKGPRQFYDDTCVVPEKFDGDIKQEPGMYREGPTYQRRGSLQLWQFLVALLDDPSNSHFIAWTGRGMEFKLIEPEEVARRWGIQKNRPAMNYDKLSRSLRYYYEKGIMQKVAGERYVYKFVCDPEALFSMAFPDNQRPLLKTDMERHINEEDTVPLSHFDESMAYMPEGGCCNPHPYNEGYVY
Sequence of SPIB (Q01892 whole entry): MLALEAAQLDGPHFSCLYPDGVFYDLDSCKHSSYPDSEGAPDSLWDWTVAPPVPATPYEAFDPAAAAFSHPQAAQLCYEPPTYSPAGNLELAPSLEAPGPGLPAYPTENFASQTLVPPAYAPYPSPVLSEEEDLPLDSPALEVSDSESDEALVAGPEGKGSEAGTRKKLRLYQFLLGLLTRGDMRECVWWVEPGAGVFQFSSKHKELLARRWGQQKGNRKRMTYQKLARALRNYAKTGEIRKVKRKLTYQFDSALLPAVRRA
Sequence of CRX (O43186 whole entry): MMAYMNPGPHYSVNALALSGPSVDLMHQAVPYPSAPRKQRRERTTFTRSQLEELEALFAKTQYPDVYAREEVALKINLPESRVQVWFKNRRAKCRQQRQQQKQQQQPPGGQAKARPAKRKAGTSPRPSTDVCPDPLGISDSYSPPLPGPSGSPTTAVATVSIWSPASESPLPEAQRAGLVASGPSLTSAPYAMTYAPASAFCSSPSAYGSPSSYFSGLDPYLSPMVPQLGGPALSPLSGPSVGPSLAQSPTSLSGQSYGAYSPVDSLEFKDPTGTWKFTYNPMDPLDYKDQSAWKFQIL

Row | Sequence | binding signal (FLI1) | binding signal (ELK1) | binding signal (GABPA) | binding signal (ERG) | binding signal (ELF1) | binding signal (EHF) | binding signal (SPI1) | binding signal (SPIB) | binding signal (ELK3) | binding signal (FEV) | binding signal (ETV5) | binding signal (SPIC) | binding signal (ELF4) | binding signal (ELK4) | binding signal (ETV2) | binding signal (ELF3) | binding signal (CRX) | binding signal (ETV1)
1 | CGCTCA | 1.13 fold enrichment (6-mer frequency, TF over GST control) | 1.21 fold enrichment (6-mer frequency, TF over GST control) | 1.16 fold enrichment (6-mer frequency, TF over GST control) | 1.25 fold enrichment (6-mer frequency, TF over GST control) | 1.13 fold enrichment (6-mer frequency, TF over GST control) | 1.18 fold enrichment (6-mer frequency, TF over GST control) | 1.16 fold enrichment (6-mer frequency, TF over GST control) | 1.16 fold enrichment (6-mer frequency, TF over GST control) | 1.13 fold enrichment (6-mer frequency, TF over GST control) | 1.13 fold enrichment (6-mer frequency, TF over GST control) | 1.19 fold enrichment (6-mer frequency, TF over GST control) | 1.06 fold enrichment (6-mer frequency, TF over GST control) | 1.24 fold enrichment (6-mer frequency, TF over GST control) | 1.32 fold enrichment (6-mer frequency, TF over GST control) | 1.26 fold enrichment (6-mer frequency, TF over GST control) | 1.16 fold enrichment (6-mer frequency, TF over GST control) | 1.2 fold enrichment (6-mer frequency, TF over GST control) | 1.13 fold enrichment (6-mer frequency, TF over GST control)
2 | ACCGCC | 1.38 fold enrichment (6-mer frequency, TF over GST control) | 1.23 fold enrichment (6-mer frequency, TF over GST control) | 1.35 fold enrichment (6-mer frequency, TF over GST control) | 1.27 fold enrichment (6-mer frequency, TF over GST control) | 1.29 fold enrichment (6-mer frequency, TF over GST control) | 1.36 fold enrichment (6-mer frequency, TF over GST control) | 1.19 fold enrichment (6-mer frequency, TF over GST control) | 1.13 fold enrichment (6-mer frequency, TF over GST control) | 1.3 fold enrichment (6-mer frequency, TF over GST control) | 1.32 fold enrichment (6-mer frequency, TF over GST control) | 1.23 fold enrichment (6-mer frequency, TF over GST control) | 1.16 fold enrichment (6-mer frequency, TF over GST control) | 1.38 fold enrichment (6-mer frequency, TF over GST control) | 1.23 fold enrichment (6-mer frequency, TF over GST control) | 1.13 fold enrichment (6-mer frequency, TF over GST control) | 1.33 fold enrichment (6-mer frequency, TF over GST control) | 1.01 fold enrichment (6-mer frequency, TF over GST control) | 1.05 fold enrichment (6-mer frequency, TF over GST control)
